A selection: hits, their analogues and other compounds. The true share with any hit is near 1.3%.
BJeLR lethal = kills HRASV12-expressing BJeLR cells; inhibition, % (concentration not given with the values); BJeLR (HRASV12) viability, CellTiter-Glo ATP luminescence, 48 h; 300,000 tested, 0.17% active; in the data active = inhibition above about 50%
PrP 5UTR inh = suppresses PrP 5' UTR mRNA reporter expression. AID 488862. 340,000 tested, 0.35% active. cell-based PrP 5' UTR mRNA reporter, plate reader. inhibition, % (test concentration not listed); in the data active = inhibition above about 52%; also: 0 = median of the neutral control wells
UGM FP inh = Mtb UDP-galactopyranose mutase inhibition | inhibition, % at 10 µM | P9WIQ1 | purified UGM, fluorescence polarization probe displacement | AID 504406 | 320,000 tested, 0.06% active; in the data active = inhibition above about 10%, passing the limit was not always enough
Target sequence (P9WIQ1 whole entry, looked up): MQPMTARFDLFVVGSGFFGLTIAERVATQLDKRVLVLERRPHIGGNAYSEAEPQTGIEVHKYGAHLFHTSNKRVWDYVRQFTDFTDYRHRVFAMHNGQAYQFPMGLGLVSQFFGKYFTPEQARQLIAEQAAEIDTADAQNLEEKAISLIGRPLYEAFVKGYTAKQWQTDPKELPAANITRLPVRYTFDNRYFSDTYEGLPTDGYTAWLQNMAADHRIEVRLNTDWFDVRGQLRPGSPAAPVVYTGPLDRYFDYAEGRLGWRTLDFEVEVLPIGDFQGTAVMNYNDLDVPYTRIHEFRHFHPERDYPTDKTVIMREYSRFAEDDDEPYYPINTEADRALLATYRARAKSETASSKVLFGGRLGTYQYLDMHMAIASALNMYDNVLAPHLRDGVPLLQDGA
RecA splice inh = blocks M. tuberculosis RecA intein splicing. P9WHJ3. cell-free RecA intein splicing, fluorescence. inhibition, % (no concentration beside the values). 290,000 tested, 0.75% active. AID 2221; in the data active = inhibition above about 30%;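 also: 0% = vehicle wells and 100% = reference inhibitor control wells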
FadD28 FP inh = blocks FadD28 binding to the bisubstrate probe. fluorescence polarization. inhibition, % at 12.5 µM. 360,000 tested, 0.22% active; in the data active = inhibition above about 8.5%, passing the limit was not always enough
Rv3671c inh = inhibits the M. tuberculosis serine protease Rv3671c; P9WHR9; inhibition, % at 5.96 µM; 320,000 tested, 0.048% active; in the data active = inhibition above about 38%;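 also: extracellular domain of Rv3671c used as enzyme; 0% = enzyme with DMSO and 100% = no enzyme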
The depositor's hits bear a star; x = no result given.

SMILES	BJeLR lethal	PrP 5UTR inh	UGM FP inh	RecA splice inh	FadD28 FP inh	Rv3671c inh
COc1cccc(NC(=O)CN(C)C(=O)c2cc3c(s2)CCCCC3)c1	x	-20.8	0.9	x	12.6*	-3.6
CCCCCOc1ccc(Br)cc1/C(C)=N/NC1=NCCN1	81.0*	-40.4	-1.6	19.7	-9.1	3.7
COc1ccc(/C=C2\SC(=O)N(CC(=O)Nc3ccc(O)cc3)C2=O)cc1OC	5.0	-6.2	-0.9	-3.1	1.2	x
O=c1oc(-c2ccccc2Cl)nc2ccsc12	-4.9	-13.7	0.1	35.3*	-3.2	8.5
NC(=O)Cn1cc(C=C2C(=O)NC(=O)NC2=O)c2ccccc21	1.0	-28.3	29.6*	-3.0	2.0	x
COc1ccc(Nc2oc(COc3ccc(OC)cc3)nc2C#N)cc1	-2.9	20.8	2.0	7.4	-1.0	-2.1
CC(C)C(=O)N1CCC1(C)C(=O)NCc1ccc(F)cc1Cl (configuration not stated)	x	x	x	x	-4.5	x
CCCSC1=N/C(=C\C=C\c2ccco2)C(=O)S1	-8.7	-10.0	-1.6	3.5	14.9*	7.0
CN(N=Nc1ccc([N+](=O)[O-])cc1)c1ccccc1	-0.8	-62.6	25.6*	-1.3	0.1	-6.7
O=NN(Cc1cccnc1)C(=O)NC1CCCCC1	x	x	x	x	-3.1	x
Cc1ccc(S(=O)(=O)c2cc(Nc3ccccc3)ccc2O)cc1	-1.6	-13.9	1.4	9.5	3.0	-5.6
COc1ccc2c(c1)C(C)=CC(C)(C)N2S(=O)(=O)c1ccc(C)cc1	31.4	25.0	-1.5	-1.4	-0.8	-3.3
CN1CCN(C(=O)c2cc3c(c(-c4cccc(-c5cc6ccccc6o5)c4)n2)[C@@H](CCO)N(S(=O)C(C)(C)C)C3)CC1 (some centres not stated)	x	x	x	x	-3.1	x
O=S(=O)(O)c1cc(O)c2ccc(Nc3ccccc3)cc2c1	x	-10.4	x	x	24.1*	x
CN(CC1CCCN(CCc2ccccc2F)C1)C(=O)c1cc2ccccc2o1 (configuration not stated)	x	x	x	x	-3.0	x
Cc1cccc(NS(=O)(=O)c2ccc(-c3cnc(C4CC4)o3)cc2)c1C	53.2*	79.5*	0.2	9.6	-4.4	-24.2
CC1=NN(c2ccc(C)cc2C)C(=O)C1C(c1ccccc1O)C1C(=O)N(c2ccc(C)cc2C)N=C1C (configuration not stated)	5.4	-4.9	3.5	77.6*	0.5	-165.5
CCc1ccc(CCC(=O)Nc2ncc(Cc3ccccc3Cl)s2)o1	56.7*	-16.1	-0.9	10.5	2.0	-12.4
O=C(CN1CCOCC1)Nc1ncc(Cc2ccccc2Cl)s1	-8.0	-30.3	1.1	2.3	-0.4	4.9
COc1ccc(-c2cc(=O)[nH]c3ccccc23)cc1	x	-1.4	11.0*	x	-1.8	-6.5
CCOC(=O)N1CC=C2C(C#N)=C(N)C(C#N)(C#N)[C@H](c3ccc(OCC)c(OCC)c3)[C@H]2C1	2.2	-39.7	0.9	8.3	-2.4	3.4
CC(=O)OC1C(=O)N(Cc2ccccc2)C1c1ccc(C)cc1 (configuration not stated)	x	-3.1	x	x	0.2	x
C/C(=N\NC(N)=O)c1ccc(Cl)cc1	15.0	-5.7	2.9	2.3	-0.8	-2.7
O=C(Nc1ccnn1C1CCN(C(=O)c2cccnc2)CC1)c1cccc(F)c1	x	x	x	x	-2.6	x
C(=C\c1ccccc1)/CN1CCN(C(c2nnnn2Cc2ccccc2)C2CC2)CC1 (configuration not stated)	x	x	x	x	-0.3	x
SMILES	BJeLR lethal	PrP 5UTR inh	UGM FP inh	RecA splice inh	FadD28 FP inh	Rv3671c inh
COc1ccc(/C=C2\SC(=O)N(CC(=O)Nc3cccc(C)c3)C2=O)cc1O	6.0	-3.4	-2.3	-0.5	26.2*	-53.9
Cc1ccnc(NC(=O)Cn2c(=O)oc3cc(S(=O)(=O)N4CCCC4)ccc32)c1	0.7	-13.5	-2.1	-2.8	-6.2	-2.7
CN1C(=O)[C@H]2[C@@H](c3ccc(C(F)(F)F)cc3)N[C@]3(CCCN(Cc4ccc(Br)cc4)C3=O)[C@H]2C1=O	x	x	x	x	-21.9	x
CC(=O)c1ccc(NC(=O)N2CCc3ccccc3C2)cc1	105.1*	-38.9	0.5	0.7	-0.7	-12.0
CCOC1=C/C(=C/c2c(N)n3nc(-c4ccccc4)sc3nc2=O)C=CC1=O	6.1	-6.2	x	2.9	15.7*	x
Oc1ccc(Br)cc1/C=N/n1c(-c2ccccc2)n[nH]c1=S	-0.3	-9.6	3.0	6.2	1.7	8.1
ClC(Cl)(Cl)c1nc2ccccc2n2nncc12	47.7	-5.8	0.4	54.9*	-2.7	-11.4
COc1cccc(-c2cc(CNC(=O)[C@H]3O[C@@H](n4ccc(N)nc4=O)[C@H](O)[C@@H]3O)no2)c1	x	x	x	x	-1.1	x
COCCNC(=O)Cn1cc(/C=C2\C(=O)NC(=O)N(c3cccc(C)c3C)C2=O)c2ccccc21	1.6	x	2.4	-0.2	-0.1	-3.8

Compound activity (PubChem)
